Screening results as filed in PubChem.
Most compounds without a hit are left out; they make up all but 10% or so of the library.
GPT2 inh: GPT2 alanine aminotransferase inhibition. Potency, µM (titrated, usually from 57.7 µM), for inactives: at the top dose activity change, negative = inhibition, actives largely listed as inhibitors. actives 0.25% (n = 100,000). Q8TD30. Recombinant GPT2, coupled pyruvate oxidase/HRP Amplex Red fluorescence; also: nearly all actives have a fitted effect of over 60% in size
Target sequence (Q8TD30 whole entry, looked up): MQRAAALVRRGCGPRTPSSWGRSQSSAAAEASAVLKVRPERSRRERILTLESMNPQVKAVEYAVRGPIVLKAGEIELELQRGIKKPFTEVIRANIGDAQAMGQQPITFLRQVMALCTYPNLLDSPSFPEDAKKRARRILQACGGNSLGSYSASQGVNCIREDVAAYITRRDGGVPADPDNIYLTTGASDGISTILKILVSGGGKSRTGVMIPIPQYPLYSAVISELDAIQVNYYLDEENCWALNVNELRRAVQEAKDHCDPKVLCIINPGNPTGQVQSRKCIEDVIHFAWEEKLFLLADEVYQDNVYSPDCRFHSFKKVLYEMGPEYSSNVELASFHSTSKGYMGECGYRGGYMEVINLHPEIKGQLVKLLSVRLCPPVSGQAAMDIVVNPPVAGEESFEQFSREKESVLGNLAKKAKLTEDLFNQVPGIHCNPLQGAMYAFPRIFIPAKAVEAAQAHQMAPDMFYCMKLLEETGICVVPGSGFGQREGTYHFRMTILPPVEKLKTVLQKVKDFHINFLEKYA
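Inhibition is scored from Amplex Red fluorescence generated when pyruvate oxidase and HRP act on pyruvate released by GPT2. Reactions contain 10ng/uL enzyme, 250uM a-KG and 2mM L-alanine and run 30 min at room temperature.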
NPR1 antag: antagonists of human natriuretic peptide receptor Npr1 | Potency, µM (series often up to 46.3 µM), for the others: top-dose activity change, negative = inhibition, most hits filed as inhibitors | HEK293 hNpr1 GloSensor cGMP, ANP-stimulated luminescence | actives 1.6% (n = 76,000) | AID 1347048; calls by dose curve; also: nearly all actives have a fitted effect of over 60% in size
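HEK293 cells stably expressing human Npr1 and cGMP GloSensor pGS-40F, loaded 2 h with 2% GloSensor reagent, given compound 30 min at room temperature. Luminescence read before and 20 min after 0.1 nM hNppA.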
HEK293 tox: kills HEK 293 cells. HEK 293 viability, ATP luminescence (CellTiter-Glo), 48-72 h. Potency, µM (series often up to 115 µM), inactives show at the top dose activity change, negative = cytotoxicity, most hits filed as inhibitors. actives 6.6% (n = 94,000); also: nearly all actives have a fitted effect of over 60% in size
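Pintool-delivered compounds were incubated with HEK 293 cells (250 cells/well) at 37 degree Celsius for 48 or 72 hr. ATP-dependent luminescence (CellTiter-Glo) then reported remaining viable cells.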
Luciferase inh: blocks purified firefly luciferase enzyme activity; Potency, µM (titrated, usually from 115 µM), most hits filed as inhibitors; actives 2.5% (n = 76,000); P08659; purified P. pyralis luciferase, luminescence, biochemical; also: nearly all actives have a fitted effect of over 65% in size
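Luminescence read by CCD imager after adding enzyme (10nM final) to wells holding compound, titrated in qHTS. Substrates 10uM each D-luciferin and ATP; buffer 50mM Tris acetate pH 7.5, 10mM Mg acetate, Tween-20, BSA.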
3T3 cytotox: kills NIH 3T3 cells | NIH 3T3 viability, CellTiter-Glo ATP luminescence, 48-72 h | Potency, µM (titrated, usually from 96.7 µM), for the others: top-dose activity change, negative = cytotoxicity, hits mostly inhibitors | actives 4.3% (n = 94,000) | AID 1345082; also: nearly all actives have a fitted effect of over 55% in size
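Viability of NIH 3T3 cells after 48 or 72 hr compound treatment at 37 °C was assessed by CellTiter-Glo, with luminescence imaged following a 10 min room-temperature step.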
Numbers without * were called inactive; [ ] = dose if it differs, or a comment. Unless noted, calls follow the shape of the dose curve; as a rule, active = well fitted curve in the direction sought with a large enough effect; inconclusive = small, poorly fitted or top-dose-only effect, or another doubt; inactive = no such curve, though single readings can be large; an effect the other way counts as inactive or inconclusive. % is scaled to controls: 0 for no effect and ±100 for the full control effect; potency is read from the fitted curve at half-maximal effect.

Screening COc1cc2c(cc1OC1CCCC1)NC(=O)C21CCN(Cc2cccc(O)c2)CC1 returned GPT2 inh -15%[88.5 µM], NPR1 antag -9%[70.6 µM], HEK293 tox 89µM*, Luciferase inh inactive and 3T3 cytotox 25µM*.
For CC(=O)Nc1ccc(S(=O)(=O)NC[C@H]2C[C@@H]3CCN2C[C@@H]3c2cc(-c3ccc(N(C)C)cc3)nc(C)n2)cc1 the results were GPT2 inh inactive, NPR1 antag -2%, HEK293 tox 22µM*, Luciferase inh inconclusive and 3T3 cytotox 25µM*.
For Cc1ccc(C(=O)NC[C@H]2C[C@@H]3CCN2C[C@@H]3c2cc(-c3ccccc3Br)nc(C)n2)cc1 the results were GPT2 inh inactive, NPR1 antag -5%, HEK293 tox inconclusive, Luciferase inh inactive and 3T3 cytotox inconclusive.
Screening COc1cc2c(cc1Oc1ccccc1)NC(=O)C21CCN(c2ncc(F)cn2)CC1 returned GPT2 inh -12%[88.5 µM], NPR1 antag -17%[70.6 µM], HEK293 tox 89µM*, Luciferase inh inactive and 3T3 cytotox inconclusive.
For CCOC(=O)[C@H]1CN(C(=O)/C=C/c2ccccc2)[C@]2(C)C(=O)Nc3ccccc3[C@H]12 the results were GPT2 inh inactive, HEK293 tox inconclusive and 3T3 cytotox -27%[46.1 µM].
Screening Cc1nc(-c2ccc(N(C)C)cc2)cc([C@H]2CN3CC[C@H]2C[C@@H]3CNC(=O)c2ccccc2)n1 returned GPT2 inh -11%, NPR1 antag -2%, HEK293 tox inconclusive, Luciferase inh inactive and 3T3 cytotox 45µM*.
For COc1cc2c(cc1OCC1CC1)NC(=O)C21CCN(Cc2ccccc2O)CC1 the results were GPT2 inh 2%[88.5 µM], NPR1 antag -17%[70.6 µM], HEK293 tox inconclusive, Luciferase inh inactive and 3T3 cytotox 40µM*.
Screening COc1cc2c(cc1Oc1ccccc1)NC(=O)C21CCN(Cc2ccccn2)CC1 returned GPT2 inh inconclusive, NPR1 antag -17%[70.6 µM], HEK293 tox 56µM*, Luciferase inh inactive and 3T3 cytotox inconclusive.
CCN1CCCCC12Cc1ccccc1CN(C(=O)Cc1ccc(OC)cc1)C2 (stereo not drawn) was read as GPT2 inh inactive, HEK293 tox -24% and 3T3 cytotox 4%.
COc1ccc(C(=O)NC[C@H]2C[C@@H]3CCN2C[C@@H]3c2cc(-c3ccc(N(C)C)cc3)nc(C)n2)cc1 was read as GPT2 inh inactive, NPR1 antag -6%, HEK293 tox 25µM*, Luciferase inh inactive and 3T3 cytotox 40µM*.
`O=S(=O)(NC[C@H]1C[C@@H]2CCN1C[C@@H]2CN1CCC(Cc2ccccc2)CC1)c1ccc(Cl)cc1` gave GPT2 inh 1%, NPR1 antag -3%, HEK293 tox 7.1µM*, Luciferase inh inactive and 3T3 cytotox 14µM*.
Screening COc1cc2c(cc1Oc1ccccc1)NC(=O)C21CCN(c2nccs2)CC1 returned GPT2 inh -12%[88.5 µM], NPR1 antag -26%[70.6 µM], HEK293 tox inconclusive, Luciferase inh inactive and 3T3 cytotox -13%[138 µM].
COc1ccc(-c2cc([C@H]3CN4CC[C@H]3C[C@@H]4CNC(=O)CSCC(=O)O)nc(C)n2)cc1OC was read as GPT2 inh inactive, NPR1 antag 11%, HEK293 tox -20%, Luciferase inh inactive and 3T3 cytotox inactive.
For Cc1nc(-c2ccc(N(C)C)cc2)cc([C@H]2CN3CC[C@H]2C[C@@H]3COC(=O)NC(C)C)n1 the results were GPT2 inh inactive, NPR1 antag 2%, HEK293 tox inconclusive, Luciferase inh inconclusive and 3T3 cytotox inconclusive.
Screening CCNC(=O)NC[C@H]1C[C@@H]2CCN1C[C@@H]2c1cc(-c2ccc(N(C)C)cc2)nc(C)n1 returned GPT2 inh inactive, NPR1 antag 7%[70.6 µM], HEK293 tox 100µM*, Luciferase inh inactive and 3T3 cytotox 100µM*.
`CCN1C2CCC1CN(C(=O)c1ccncc1)C2` gave GPT2 inh -7%[88.5 µM], HEK293 tox 3%[172 µM] and 3T3 cytotox inactive.
